# Laboratory results from PubChem BioAssay (Tox21).
# A number with no mark means an inactive call. Inconclusive results are not listed. Where a call stands in place of a potency, no number is given. The source made the active and inactive calls. Unless noted, the call rests on the fitted dose curve; in most records, active means well fitted curve in the direction sought with a large enough effect in the repeat runs; inconclusive means weak or mixed curves; inactive means no such curve, though single readings can be large; an effect the other way counts as inactive or inconclusive.
# Key:
# [1] = qHTS assay to identify small molecule antagonists of the TGF-beta/Smad signaling pathway - cell viability counter screen (AID 1346824); further: nearly all actives have a fitted effect of over 50% in size
# Procedure, shortened: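 SBE-bla HEK 293T cells, incubated overnight, then compound plus 0.25 ng/mL TGF-beta1 (stock added) for 5 hr at 37 C. Viability was read in the same wells by CellTiter-Glo luminescence after 30 min at room temperature.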
# [2] = qHTS assay to identify small molecule agonists of the TGF-beta/Smad signaling pathway - cell viability counter screen (AID 1346829); further: top concentration of the series differs between compounds; nearly all actives have a fitted effect of over 45% in size
# Procedure, shortened: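 HEK 293T SBE-bla line, 5 hr compound exposure at 37 C, multiplexed CellTiter-Glo viability read by luminescence.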
# [3] = qHTS assay to identify small molecule agonists of the TGF-beta/Smad signaling pathway (AID 1346859; active means well fitted activation curve with a large enough effect in the signal ratio in the repeat runs, not every such curve was filed as active; the % refers to the signal ratio; further: series mostly up to about 77 µM)
# Procedure, shortened: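 Dual-wavelength fluorescence (460/530 nm emission) quantified beta-lactamase expression under the Smad binding element in HEK 293T cells following 5 hr compound treatment at 37 C.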
# [4] = molecular target: Thyrotropin-releasing hormone receptor (Homo sapiens) (UniProt P34981); experiment: qHTS assay to identify small molecule antagonists of the thyrotropin-releasing hormone receptor (TRHR) signaling pathway (AID 1346877; active means well fitted inhibition curve with a large enough effect in the repeat runs, not every such curve was filed as active; further: series mostly up to about 51 µM)
# Chain of Thyrotropin-releasing hormone receptor (Homo sapiens) (P34981 whole entry, looked up): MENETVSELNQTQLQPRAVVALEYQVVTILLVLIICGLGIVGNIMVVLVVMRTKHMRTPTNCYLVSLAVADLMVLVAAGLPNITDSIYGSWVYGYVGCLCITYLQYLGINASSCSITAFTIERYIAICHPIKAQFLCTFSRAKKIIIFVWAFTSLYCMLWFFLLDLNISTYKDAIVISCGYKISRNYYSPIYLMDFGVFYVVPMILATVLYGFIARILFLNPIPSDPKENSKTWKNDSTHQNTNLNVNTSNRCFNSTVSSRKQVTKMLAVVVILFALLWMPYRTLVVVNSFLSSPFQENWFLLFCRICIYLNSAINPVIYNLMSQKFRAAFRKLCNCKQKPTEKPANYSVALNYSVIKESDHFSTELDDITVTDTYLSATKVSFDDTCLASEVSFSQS
# Procedure, shortened: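 Human TRHR in HEK293 cells; inhibition of the intracellular calcium rise triggered by 1 nM TRH was followed by fluorescence over 3 min. Compounds were run at 15 concentrations, three replicates each.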
# [5] = molecular target: Thyrotropin-releasing hormone receptor (Homo sapiens) (UniProt P34981); experiment: qHTS assay to identify small molecule agonists of the thyrotropin-releasing hormone receptor (TRHR) signaling pathway (AID 1346891; calls by dose curve;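 further: HEK293 cells expressing TRHR with calcium dye readout; series mostly up to about 58 µM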)
# Procedure, shortened: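 Kinetic fluorescence (3 min, 1 s intervals) reported intracellular calcium after compound transfer onto TRHR-Hek293 cells pre-loaded with dye for 2 h at 37 °C.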
# [6] = Human pregnane X receptor (PXR) small molecule agonists, qHTS cell viability counter screen (AID 1346977); further: nearly all actives have a fitted effect of over 50% in size
# Procedure, shortened: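 HepG2 cells stably carrying the PXR-Luc reporter are cultured with 5% charcoal-stripped FBS and treated with compounds for 24hr. CellTiter-Fluor is added at 23hr and fluorescence is read after 1hr.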
# [7] = Caspase-3/7 induction in HepG2 cells by small molecules, qHTS assay (AID 1346978); further: nearly all actives have a fitted effect of over 15% in size
# Procedure, shortened: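 Wild-type HepG2 cells, 2,000/well, settled 5 hr at 37 C and 5% CO2, then compound-treated for 17 hr; caspase-3/7 activity read by luminescent Caspase-Glo 3/7 after 30 min at room temperature.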
# [8] = Caspase-3/7 induction in CHO-K1 cells by small molecules, qHTS cell viability counter screen (AID 1346979); further: nearly all actives have a fitted effect of over 35% in size
# Procedure, shortened: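 Seeding: 1,500 CHO-K1 cells/well. Rest: 5hr, 37C. Treatment: compounds in DMSO, 16hr. Read: CellTiter-Fluor, 1hr, fluorescence.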
# [9] = Caspase-3/7 induction in CHO-K1 cells by small molecules, qHTS assay (AID 1346980); further: nearly all actives have a fitted effect of over 15% in size
# Procedure, shortened: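 Wild-type CHO-K1 cells exposed to compounds for 17hr at 37 C, 5% CO2. Caspase-3/7 activity then measured by Caspase-Glo 3/7 luminescence after 30min at room temperature.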
# [10] = Caspase-3/7 induction in HepG2 cells by small molecules, qHTS cell viability counter screen (AID 1346981); further: series mostly up to about 92 µM; nearly all actives have a fitted effect of over 30% in size
# Procedure, shortened: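 The parent HepG2 line is plated at 2,000 cells per well and rested 5 hr before compound pinning from DMSO stocks. Following a 16-hr treatment at 37 C, a fluorogenic live-cell substrate (CellTiter-Fluor) reports viability after 1 hr.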
# [11] = molecular target: Nuclear receptor subfamily 1 group I member 2 (Homo sapiens) (UniProt O75469); experiment: Human pregnane X receptor (PXR) small molecule agonists, qHTS assay (AID 1346982); further: nearly all actives have a fitted effect of over 35% in size; further: potency means the concentration at half of the fitted maximal effect
# Chain of Nuclear receptor subfamily 1 group I member 2 (Homo sapiens) (O75469 whole entry, looked up): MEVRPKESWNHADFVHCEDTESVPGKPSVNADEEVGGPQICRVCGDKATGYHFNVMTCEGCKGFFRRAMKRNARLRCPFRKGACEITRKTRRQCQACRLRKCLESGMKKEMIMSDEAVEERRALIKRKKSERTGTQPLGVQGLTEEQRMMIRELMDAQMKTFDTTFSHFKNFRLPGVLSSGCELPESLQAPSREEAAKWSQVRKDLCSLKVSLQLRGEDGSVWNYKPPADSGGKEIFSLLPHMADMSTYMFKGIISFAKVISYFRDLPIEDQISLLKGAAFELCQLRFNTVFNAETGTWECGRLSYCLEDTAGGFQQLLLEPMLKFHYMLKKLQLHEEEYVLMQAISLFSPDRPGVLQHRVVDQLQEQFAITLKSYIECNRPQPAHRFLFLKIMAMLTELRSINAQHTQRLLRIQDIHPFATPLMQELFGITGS
# Procedure, shortened: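 After plating in 5% charcoal-stripped FBS and a 5 hr rest, PXR-Luc HepG2 cells received compounds in DMSO. Following 24 hr at 37 C, ONE-Glo was added and light output read.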
# [12] = molecular target: Nuclear receptor subfamily 1 group I member 2 (Rattus norvegicus) (UniProt Q9R1A7); experiment: Rat pregnane X receptor (rPXR) activation by small molecules, qHTS assay (AID 1346983); conditions: rPXR luciferase reporter cells, One-Glo luminescence, 24 h; max activation: hits give high values; further: nearly all actives have a fitted effect of over 20% in size
# Chain of Nuclear receptor subfamily 1 group I member 2 (Rattus norvegicus) (Q9R1A7 whole entry, looked up): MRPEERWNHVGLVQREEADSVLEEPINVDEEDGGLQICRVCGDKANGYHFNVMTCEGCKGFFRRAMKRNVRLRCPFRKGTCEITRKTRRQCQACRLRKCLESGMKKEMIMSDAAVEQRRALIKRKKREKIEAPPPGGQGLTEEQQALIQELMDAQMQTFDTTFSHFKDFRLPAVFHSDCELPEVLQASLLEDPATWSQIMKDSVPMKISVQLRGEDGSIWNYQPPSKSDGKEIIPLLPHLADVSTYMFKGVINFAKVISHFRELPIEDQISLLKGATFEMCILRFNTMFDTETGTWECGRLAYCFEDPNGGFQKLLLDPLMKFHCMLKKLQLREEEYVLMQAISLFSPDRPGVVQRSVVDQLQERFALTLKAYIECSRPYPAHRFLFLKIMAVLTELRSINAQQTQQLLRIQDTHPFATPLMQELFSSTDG
# Procedure, shortened: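 Cell-based rPXR activation assay: rPXR cells, 2,000 per well, rested 5hr at 37 C, then exposed to compounds in DMSO for 24 hr at 37 C. Luciferase activity read by One-Glo luminescence after 30 min at room temperature.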
# [13] = molecular target: Nuclear receptor subfamily 1 group I member 2 (Homo sapiens) (UniProt O75469); experiment: CYP3A4 induction through human pregnane X receptor (PXR) by small molecules, qHTS assay (AID 1346984); further: nearly all actives have a fitted effect of over 40% in size
# Procedure, shortened: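 Human PXR activation is tracked via CYP3A4 promoter-luciferase in DPX-2 (HepG2) cells. Compounds treat cells for 24hr at 37C, and luminescence is read after One-Glo.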
# [14] = molecular target: Nuclear receptor subfamily 1 group I member 2 (Homo sapiens) (UniProt O75469); experiment: Human pregnane X receptor (PXR) activation by small molecules, qHTS assay (AID 1346985); further: nearly all actives have a fitted effect of over 40% in size
# Procedure, shortened: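 DPX-2 cells (HepG2 co-transfected with a PXR response element and a CYP3A4-promoter luciferase construct) were seeded at 2,000 per well, rested 5 hr at 37C, then exposed to DMSO-dissolved compounds for 24 hr. Activation was read as luciferase luminescence.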
# [15] = molecular target: Cytochrome P450 2D6 (Homo sapiens) (UniProt P10635); experiment: Cytochrome P450 Family 2 Subfamily D Member 6 (CYP2D6) small molecule antagonists: luciferase reporter qHTS assay (AID 1671196); further: series mostly up to about 120 µM; nearly all actives have a fitted effect of over 50% in size
# Chain of Cytochrome P450 2D6 (Homo sapiens) (P10635 whole entry, looked up): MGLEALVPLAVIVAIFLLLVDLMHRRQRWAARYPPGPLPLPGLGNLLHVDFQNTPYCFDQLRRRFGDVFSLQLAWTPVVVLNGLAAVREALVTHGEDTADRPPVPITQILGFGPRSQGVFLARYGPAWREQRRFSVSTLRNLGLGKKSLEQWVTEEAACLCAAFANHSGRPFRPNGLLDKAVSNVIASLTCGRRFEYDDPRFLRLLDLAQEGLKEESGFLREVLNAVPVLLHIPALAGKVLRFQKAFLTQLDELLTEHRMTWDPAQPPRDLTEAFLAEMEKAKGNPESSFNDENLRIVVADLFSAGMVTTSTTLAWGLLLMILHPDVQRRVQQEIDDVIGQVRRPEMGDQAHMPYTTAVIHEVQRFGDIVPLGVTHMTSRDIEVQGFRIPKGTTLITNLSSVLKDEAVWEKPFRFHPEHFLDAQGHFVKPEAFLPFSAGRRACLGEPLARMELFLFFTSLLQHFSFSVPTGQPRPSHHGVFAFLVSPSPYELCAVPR
# Procedure, shortened: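 Quantitative HTS of Tox21 chemicals against CYP2D6 using a luminescent proluciferin substrate. After NADPH addition, 1 h room-temperature reaction; luminescence recorded 20 min post detection reagent.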
# [16] = molecular target: Cytochrome P450 2C19 (Homo sapiens) (UniProt P33261); experiment: Cytochrome P450 Family 2 Subfamily C Member 19 (CYP2C19) small molecule antagonists: luciferase reporter qHTS assay (AID 1671197); further: series mostly up to about 120 µM; nearly all actives have a fitted effect of over 65% in size
# Chain of Cytochrome P450 2C19 (Homo sapiens) (P33261 whole entry, looked up): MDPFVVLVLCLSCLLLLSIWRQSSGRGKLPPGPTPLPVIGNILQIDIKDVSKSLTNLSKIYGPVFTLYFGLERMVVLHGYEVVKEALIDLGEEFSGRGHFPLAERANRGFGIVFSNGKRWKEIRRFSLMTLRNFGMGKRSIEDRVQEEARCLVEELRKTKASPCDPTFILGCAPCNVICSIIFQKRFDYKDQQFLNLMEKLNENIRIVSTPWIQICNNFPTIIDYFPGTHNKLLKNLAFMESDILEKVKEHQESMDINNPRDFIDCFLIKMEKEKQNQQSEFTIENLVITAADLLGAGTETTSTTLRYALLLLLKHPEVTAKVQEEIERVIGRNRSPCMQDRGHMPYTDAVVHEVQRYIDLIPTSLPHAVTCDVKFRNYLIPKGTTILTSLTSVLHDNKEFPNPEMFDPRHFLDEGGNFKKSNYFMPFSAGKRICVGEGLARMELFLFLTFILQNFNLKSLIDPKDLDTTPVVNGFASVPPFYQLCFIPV
# Procedure, shortened: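 First, compounds are pinned into enzyme-substrate mix and held 10 min at room temperature. Second, NADPH regeneration solution is added and plates incubate 1 h at 37C. Third, detection reagent is added and luminescence read after 20 min.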
# [17] = molecular target: Cytochrome P450 1A2 (Homo sapiens) (UniProt P05177); experiment: Cytochrome P450 Family 1 Subfamily A Member 2 (CYP1A2) small molecule antagonists: luciferase reporter qHTS assay (AID 1671199); further: nearly all actives have a fitted effect of over 50% in size; further: potency means the concentration at half of the fitted maximal effect; on activity change, negative = inhibition: series mostly up to about 120 µM
# Chain of Cytochrome P450 1A2 (Homo sapiens) (P05177 whole entry, looked up): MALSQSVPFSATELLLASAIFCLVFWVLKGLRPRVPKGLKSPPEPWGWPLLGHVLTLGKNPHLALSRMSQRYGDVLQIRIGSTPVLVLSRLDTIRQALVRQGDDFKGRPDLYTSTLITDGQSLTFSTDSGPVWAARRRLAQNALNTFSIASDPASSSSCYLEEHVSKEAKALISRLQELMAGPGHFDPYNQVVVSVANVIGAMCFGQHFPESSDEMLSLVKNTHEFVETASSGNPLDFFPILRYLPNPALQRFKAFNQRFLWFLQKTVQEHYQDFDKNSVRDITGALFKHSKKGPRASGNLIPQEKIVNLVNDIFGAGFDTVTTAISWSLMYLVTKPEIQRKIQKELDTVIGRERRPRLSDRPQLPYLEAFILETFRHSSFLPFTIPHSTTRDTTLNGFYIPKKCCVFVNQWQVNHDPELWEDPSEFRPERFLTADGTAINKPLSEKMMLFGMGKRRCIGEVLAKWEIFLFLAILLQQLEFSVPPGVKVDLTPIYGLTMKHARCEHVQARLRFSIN
# Procedure, shortened: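 Quantitative high-throughput format using the P450-Glo CYP1A2 system. Reaction initiated by NADPH regeneration solution, 1 h at room temperature, then stopped with detection reagent; luminescence measured 20 min later.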
# [18] = molecular target: Voltage-gated inwardly rectifying potassium channel KCNH2 (Homo sapiens) (UniProt Q12809); experiment: Human Ether-a-go-go-Related Gene (hERG) channel small molecule antagonists: fluorescence cell-based qHTS assay (AID 1671200)
# Chain of Voltage-gated inwardly rectifying potassium channel KCNH2 (Homo sapiens) (Q12809 whole entry, looked up): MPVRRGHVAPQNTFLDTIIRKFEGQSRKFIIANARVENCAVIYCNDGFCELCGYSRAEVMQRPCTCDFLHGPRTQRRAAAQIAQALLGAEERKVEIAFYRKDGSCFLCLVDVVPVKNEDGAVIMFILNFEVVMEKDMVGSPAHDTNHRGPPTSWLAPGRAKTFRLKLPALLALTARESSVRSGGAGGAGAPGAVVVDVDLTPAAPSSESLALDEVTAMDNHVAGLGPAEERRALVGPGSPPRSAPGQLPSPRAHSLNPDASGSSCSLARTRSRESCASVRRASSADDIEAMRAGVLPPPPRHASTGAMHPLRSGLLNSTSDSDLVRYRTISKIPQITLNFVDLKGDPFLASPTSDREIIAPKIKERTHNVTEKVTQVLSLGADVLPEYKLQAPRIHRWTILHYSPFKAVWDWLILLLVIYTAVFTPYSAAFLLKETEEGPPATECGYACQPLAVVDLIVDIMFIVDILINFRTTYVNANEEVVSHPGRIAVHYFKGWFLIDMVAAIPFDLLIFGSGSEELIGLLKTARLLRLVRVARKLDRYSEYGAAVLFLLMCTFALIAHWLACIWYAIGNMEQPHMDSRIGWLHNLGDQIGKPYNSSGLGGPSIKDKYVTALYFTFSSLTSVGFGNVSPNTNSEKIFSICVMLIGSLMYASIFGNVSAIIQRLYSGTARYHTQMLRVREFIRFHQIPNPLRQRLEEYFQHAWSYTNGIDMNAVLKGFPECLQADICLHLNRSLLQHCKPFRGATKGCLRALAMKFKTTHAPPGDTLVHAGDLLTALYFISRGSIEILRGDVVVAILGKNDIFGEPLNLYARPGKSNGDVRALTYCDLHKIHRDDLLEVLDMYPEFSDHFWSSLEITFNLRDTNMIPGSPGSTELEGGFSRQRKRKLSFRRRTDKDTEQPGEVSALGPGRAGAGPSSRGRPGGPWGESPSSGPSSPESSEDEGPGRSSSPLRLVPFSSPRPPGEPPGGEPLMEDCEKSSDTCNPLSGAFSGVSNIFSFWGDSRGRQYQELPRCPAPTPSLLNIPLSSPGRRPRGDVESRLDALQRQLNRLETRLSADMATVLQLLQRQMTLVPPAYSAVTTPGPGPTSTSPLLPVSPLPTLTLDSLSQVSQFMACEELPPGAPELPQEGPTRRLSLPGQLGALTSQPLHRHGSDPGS
# Procedure, shortened: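 First, 1000 cells per well are seeded and cultured overnight at 37 C. Next, FluxOR II dye is loaded for 1 h at room temperature, protected from light. After 10 more minutes, stimulus is added and fluorescence is read.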
# [19] = molecular target: Cytochrome P450 3A4 (Homo sapiens) (UniProt P08684); experiment: Cytochrome P450 Family 3 Subfamily A Member 4 (CYP3A4) small molecule antagonists: luciferase reporter qHTS assay (AID 1671201)
# Chain of Cytochrome P450 3A4 (Homo sapiens) (P08684 whole entry, looked up): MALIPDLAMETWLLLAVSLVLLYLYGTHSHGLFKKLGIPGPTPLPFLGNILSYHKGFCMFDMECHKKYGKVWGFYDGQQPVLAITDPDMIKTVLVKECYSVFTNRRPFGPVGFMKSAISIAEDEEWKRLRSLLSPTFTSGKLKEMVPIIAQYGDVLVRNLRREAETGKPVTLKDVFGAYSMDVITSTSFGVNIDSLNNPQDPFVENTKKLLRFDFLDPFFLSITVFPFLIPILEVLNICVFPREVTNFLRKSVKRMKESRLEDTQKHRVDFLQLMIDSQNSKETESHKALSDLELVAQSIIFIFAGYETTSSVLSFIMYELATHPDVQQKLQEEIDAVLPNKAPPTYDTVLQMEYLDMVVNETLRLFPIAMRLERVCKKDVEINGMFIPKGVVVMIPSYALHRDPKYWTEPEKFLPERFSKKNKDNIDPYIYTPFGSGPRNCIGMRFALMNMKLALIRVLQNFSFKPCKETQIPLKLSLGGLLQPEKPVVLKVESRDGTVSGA
# Procedure, shortened: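 Enzyme and proluciferin substrate are mixed with test chemicals for 10 min, then NADPH regeneration system drives turnover for 1 h at room temperature. A detection reagent halts the reaction; luminescence after 20 min gives relative activity.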
# [20] = molecular target: Cytochrome P450 2C9 (Homo sapiens) (UniProt P11712); experiment: Cytochrome P450 Family 2 Subfamily C Member 9 (CYP2C9) small molecule antagonists: luciferase reporter qHTS assay (AID 1671198)
# Chain of Cytochrome P450 2C9 (Homo sapiens) (P11712 whole entry, looked up): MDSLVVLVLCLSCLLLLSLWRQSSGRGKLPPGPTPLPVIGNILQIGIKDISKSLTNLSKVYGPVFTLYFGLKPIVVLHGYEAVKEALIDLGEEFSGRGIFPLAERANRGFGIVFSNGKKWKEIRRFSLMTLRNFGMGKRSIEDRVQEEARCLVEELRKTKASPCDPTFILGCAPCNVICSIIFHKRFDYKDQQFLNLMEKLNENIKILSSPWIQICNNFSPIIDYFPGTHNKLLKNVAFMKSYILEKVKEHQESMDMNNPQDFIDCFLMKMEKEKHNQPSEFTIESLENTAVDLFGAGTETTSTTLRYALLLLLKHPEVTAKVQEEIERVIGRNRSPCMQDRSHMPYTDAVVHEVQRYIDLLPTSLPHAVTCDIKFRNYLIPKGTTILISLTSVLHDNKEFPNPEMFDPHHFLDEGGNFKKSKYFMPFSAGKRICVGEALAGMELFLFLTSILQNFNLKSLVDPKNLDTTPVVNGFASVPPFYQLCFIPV
# Procedure, shortened: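 P450-Glo proluciferin substrate with CYP2C9 enzyme; 10 min RT preincubation, then NADPH regeneration 1 h at 37C; luciferin detection reagent 20 min RT, luminescence in relative luminescence units.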
compound,measurement,setting,value
O=c1[nH]c(=O)c2[nH]c(=O)[nH]c2[nH]1,"viability change, negative = cytotoxic",[1],2.42% [at 6.97 µM]
same,"activity change, negative = cytotoxicity",[2],-0.0048% [at 6.97 µM]
same,activation,[3],-2.44% [at 6.97 µM]
same,"activity, negative = inhibition",[4],0.0155% [at 4.65 µM]
same,activation,[5],0.501% [at 5.23 µM]
same,"activity change, negative = cytotoxicity",[6],-1.5% [at 8.39 µM]
same,caspase activation,[7],-0.796% [at 8.39 µM]
same,"activity change, negative = cytotoxicity",[8],4.37% [at 8.39 µM]
same,caspase-3/7 activation,[9],-0.0479% [at 8.39 µM]
same,"activity change, negative = cytotoxicity",[10],2.67% [at 8.39 µM]
same,activation,[11],-5.05% [at 8.39 µM]
same,max activation,[12],-2.16%
same,outcome,[13],inactive
same,Potency,[14],inactive
same,"activity change, negative = inhibition",[15],-9.18% [at 10.5 µM]
same,"activity change, negative = inhibition",[16],-2.11% [at 10.5 µM]
same,"activity change, negative = inhibition",[17],-28.5% [at 10.5 µM]
same,"activity change, negative = inhibition",[18],-12.8% [at 6.97 µM]
same,"activity change, negative = inhibition",[19],20% [at 10.5 µM]
CCNC(=O)/C=C/c1cccc(Br)c1,outcome,[1],inactive
same,outcome,[2],inactive
same,outcome,[3],inactive
same,outcome,[4],inactive
same,outcome,[5],inactive
same,Potency,[6],inactive
same,outcome,[7],inactive
same,Potency,[8],inactive
same,outcome,[9],inactive
same,Potency,[11],26.6 µM (active)
same,max activation,[12],11.4%
same,outcome,[13],inactive
same,Potency,[14],inactive
same,Potency,[15],inactive
same,Potency,[20],inactive
same,Potency,[17],2.57 µM (active)
same,Potency,[18],inactive
same,Potency,[19],inactive
O=S(=O)(O)CCO,outcome,[1],inactive
same,outcome,[2],inactive
same,outcome,[3],inactive
same,outcome,[4],inactive
same,outcome,[5],inactive
same,Potency,[6],inactive
same,outcome,[7],inactive
same,Potency,[8],inactive
same,outcome,[9],inactive
same,Potency,[10],inactive
same,Potency,[15],inactive
same,Potency,[20],inactive
same,Potency,[18],inactive
same,Potency,[19],inactive
CC(=O)c1ccc(OCC(=O)N2CCCCC2)cc1,outcome,[1],inactive
same,outcome,[2],inactive
same,outcome,[3],inactive
same,outcome,[4],inactive
same,outcome,[5],inactive
same,Potency,[6],inactive
same,outcome,[7],inactive
same,Potency,[8],inactive
same,outcome,[9],inactive
same,Potency,[10],inactive
same,Potency,[15],inactive
same,Potency,[20],inactive
same,Potency,[17],inactive
same,Potency,[18],inactive
same,Potency,[19],inactive
CCCCCCCCC(=O)OCC,outcome,[1],inactive
same,outcome,[2],inactive
same,outcome,[3],inactive
same,outcome,[4],inactive
same,outcome,[5],inactive
same,Potency,[6],inactive
same,outcome,[7],inactive
same,Potency,[8],inactive
same,outcome,[9],inactive
same,Potency,[11],inactive
same,Potency,[16],inactive
same,Potency,[18],inactive
same,Potency,[19],inactive
O=[Si]=O,outcome,[1],inactive
same,outcome,[2],inactive
same,outcome,[3],inactive
same,outcome,[4],inactive
same,outcome,[5],inactive
same,Potency,[6],inactive
same,outcome,[7],inactive
same,Potency,[8],inactive
same,outcome,[9],inactive
same,Potency,[10],inactive
same,Potency,[11],inactive
same,Potency,[15],inactive
same,Potency,[16],inactive
same,Potency,[20],inactive
same,Potency,[17],inactive
same,Potency,[18],inactive
same,Potency,[19],inactive
C=CCCCCCCCCCCC,"viability change, negative = cytotoxic",[1],12.5% [at 6.97 µM]
same,"activity change, negative = cytotoxicity",[2],-3.69% [at 6.97 µM]
same,activation,[3],-3.71% [at 6.97 µM]
same,"activity, negative = inhibition",[4],4.06% [at 4.65 µM]
same,activation,[5],-0.423% [at 5.23 µM]
same,"activity change, negative = cytotoxicity",[6],-1.17% [at 8.39 µM]
same,caspase activation,[7],-1.35% [at 8.39 µM]
same,"activity change, negative = cytotoxicity",[8],-0.387% [at 8.39 µM]
same,caspase-3/7 activation,[9],0.611% [at 8.39 µM]
same,"activity change, negative = cytotoxicity",[10],0.644% [at 8.39 µM]
same,activation,[11],-8.11% [at 8.39 µM]
same,"activity change, negative = inhibition",[15],-22.8% [at 10.5 µM]
same,"activity change, negative = inhibition",[16],11.6% [at 10.5 µM]
same,"activity change, negative = inhibition",[20],-1.77% [at 10.5 µM]
same,"activity change, negative = inhibition",[17],-6.04% [at 10.5 µM]
same,"activity change, negative = inhibition",[18],6.79% [at 6.97 µM]
same,"activity change, negative = inhibition",[19],4% [at 10.5 µM]
